Compound activity deposited in PubChem by Emory University Molecular Libraries Screening Center.
14-3-3 PPI = modulators of 14-3-3 gamma protein binding, primary screen, biochemical, fluorescence polarization | 14-3-3 protein gamma (Homo sapiens), P61981 | FP, 14-3-3gamma / TMR-pS259-Raf peptide binding | inhibition, % at 40 µM | actives 0.19% (n = 160,000); in the data active means inhibition above about 30%;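 further: 0% = protein plus tracer without compound and 100% = blank with tracer alone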
Target sequence (P61981 whole entry, looked up): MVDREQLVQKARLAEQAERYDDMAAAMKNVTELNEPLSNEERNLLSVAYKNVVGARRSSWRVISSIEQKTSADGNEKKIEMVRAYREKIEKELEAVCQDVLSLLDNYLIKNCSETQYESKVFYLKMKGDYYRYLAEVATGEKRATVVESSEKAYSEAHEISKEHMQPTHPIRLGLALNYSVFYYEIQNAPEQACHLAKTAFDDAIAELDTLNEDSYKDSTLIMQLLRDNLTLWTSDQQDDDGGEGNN
An asterisk follows results filed as active; + = active, no number; ! = repeats disagree. Only a selection was taken, and hits are over-represented in it overall.

SMILES	14-3-3 PPI
CCN(CC)c1c(CN2CCCCC2)c(=O)oc2ccccc12	4.5
O=C1CCCC2=C1C1(O)C(=O)c3ccccc3C1(O)O2 (stereo not drawn)	55.7*
CCOC(=O)N1CCC(NC(=O)CSCc2nc(-c3ccc(OC)c(OC)c3)oc2C)CC1	60.7*
CCc1cccc(NC(=O)c2cc3ccccc3c(=O)o2)c1	-7.3
O=C(c1c[nH]c2ccc(S(=O)(=O)Nc3cccc(C(F)(F)F)c3)cc2c1=O)N1CCN(c2ccccc2F)CC1	-8.8
COc1ccc(/C(O)=C2/C(=O)C(=O)N(CCCN(C)C)C2c2ccc(Cl)cc2)cc1OC (stereo not drawn)	-6.3
COc1cccc2cc(C(=O)C[n+]3ccc(N(C)C)cc3)c(=O)oc12	-5.4
CC(C)(C)C1CCC(OC(=O)CCC(=O)O)CC1 (stereo not drawn)	2.8
CC12COc3ccccc3C1c1sc(=O)[nH]c1SC2 (stereo not drawn)	107.5*
CC(=O)C(c1ccccc1)C(C#N)(C#N)C(C#N)C#N (stereo not drawn)	66.5*
O=C(CN1C(=O)c2ccccc2C1=O)NCc1ccccn1	14.2
COc1cc(NS(=O)(=O)c2ccc(C)cc2)c2ncccc2c1	-8.1
C#CC(C)(C)NC(=O)CCC(=O)OCC	-10.6
CC1=C(C(=O)OCc2ccccc2)C(c2ccccc2)C2=C(CC(c3ccccc3)CC2=O)N1 (stereo not drawn)	-0.9
OCCCn1c(-c2ccccc2)csc1=Nc1cccc(Cl)c1	-12.5
O=C1c2ccccc2-c2onc3ccc(Nc4ccccc4)c1c23	-231.8
CCC1CCCCN1CCCNC(=O)CSc1cc(=O)n(C)c2cc(Cl)ccc12 (stereo not drawn)	-16.5
OC(CN1CCOCC1)CN1CCOCC1	-5.1
O=C(O)c1cccnc1SC1CC(=O)N(c2ccc(N3CCOCC3)cc2)C1=O (stereo not drawn)	30.3*
O=C(CCN1C(=O)c2ccccc2C1=O)NCc1ccncc1	-1.0
CN1CCc2c(sc3c2C(=O)NC(c2ccc(O)cc2)N3)C1 (stereo not drawn)	-116.5
COc1ccc(OC)c(NC(=O)COc2cc(C)ccc2C(C)C)c1	74.2*
CC(=O)Oc1c(C)cc(O)c2ccccc12	3.5
C=CCN(c1ccccc1)S(=O)(=O)c1ccc(F)c(C(=O)Nc2cccc(Cl)c2)c1	-8.9
CCC(=O)Oc1c(-c2ccccc2)c2nc3ccccc3nc2c2ccccc12	26.6
SMILES	14-3-3 PPI
O=C(Nc1ccc(S(=O)(=O)N2CCCCC2c2cccnc2)cc1)c1ccccc1I (stereo not drawn)	-10.6
COc1ccc2c(c1)C=CC1(O2)N(C)c2ccccc2C1(C)C (stereo not drawn)	-6.1
COc1ccc(-c2nc(CSCC(=O)N3CCC(C(N)=O)CC3)c(C)o2)cc1OC	2.6
CSc1ccc(OC(=O)c2ccccc2F)cc1	-5.0
CCN(C(=O)CSc1nc2ccccc2c(=O)n1C1CCCCC1)c1cccc(C)c1	-2.5
O=C(c1cnccn1)N1CCN(c2ccccc2F)CC1	-26.6
O=C(CCNC(=O)c1ccc(Br)o1)NCc1ccccn1	+!
CCN(CC)c1ccc2cc(C(=O)Nc3ccccn3)c(=O)oc2c1	7.0
CCOC(=O)c1ccc(NC(=O)CN2CCCCC2)cc1	30.5*
CCOc1ccc2[nH]c(=O)c(CN(Cc3ccccc3)C(=O)N3CCCC3)cc2c1	-8.4
Cc1ccc(N=Cc2ccccc2O)c(C(=O)c2ccccc2)c1	-2.3
O=C(C1=C(O)C(=O)N(c2nncs2)C1c1cccc(Br)c1)c1cccs1 (stereo not drawn)	83.9*
O=C(Cn1cc(C(=O)C(F)(F)F)c2ccccc21)NC1CCCC1	-6.2
COc1ccc(Nc2cc(C)nc3ccccc23)cc1	38.3*
Fc1ccc(-c2ccc(-c3noc(-c4ccccc4Cl)n3)cc2)cc1	2.6
CCOc1ccc2c(=O)c(Oc3ccccc3)c(C(F)(F)F)oc2c1	-4.4
CCOc1ccccc1-n1cnc2cc(C(=O)NCc3ccco3)ccc21	-13.9
Cc1nn(-c2cc(N3CCN(C(=O)c4ccc(Cl)cc4)CC3)ccc2[N+](=O)[O-])c(=O)c2ccccc12	9.5
CCc1ccc(S(=O)(=O)N=C2C=C(Nc3ccc(C(=O)OC)cc3)C(=O)c3ccccc32)cc1	32.5*
CN1C(=O)c2ccccc2C(C(=O)Nc2ccc3c(c2)OCCO3)C1c1c[nH]c2ccccc12 (stereo not drawn)	-4.0
CC(C)NC(=O)N1CCOCCOCCN(C(=O)NC(C)C)CCOCCOCC1	4.2
O=C(Nc1cccc(Cl)c1)C(Cc1ccccc1)NS(=O)(=O)c1cccs1 (stereo not drawn)	-3.9
C=CCc1cccc(/C=N/c2ncn[nH]2)c1O	-2.4
Clc1ccc(-c2nc3ncccn3c2Nc2ccccc2)cc1	-2.8
CCC1CCc2c(sc(NC(=O)c3cnccn3)c2C(=O)OC)C1 (stereo not drawn)	-5.3
SMILES	14-3-3 PPI
C=CCNc1ccc2c3c(cccc13)C(=O)N(c1ccccc1)C2=O	158.1*
O=C1c2cccc3cccc(c23)C(=O)N1c1ccccc1	3.8
CCN(CC)c1ccc2cc(C(=O)Nc3ccc(C)cc3)c(=O)oc2c1	-8.8
O=C1C2C3C=CC(C2C(=O)N1c1ccc(O)cc1)C1C2C(=O)N(c4ccc(O)cc4)C(=O)C2C31 (stereo not drawn)	63.7*
CC1CCc2sc(NC(=O)c3ccc(Br)o3)c(C#N)c2C1 (stereo not drawn)	-28.6
Cc1nc(Cl)c(C(=O)NC(=O)Nc2ccccc2C(F)(F)F)c(C)c1[N+](=O)[O-]	-10.1
CCOC(=O)c1c(NC(=O)c2cc3nc(-c4cccs4)cc(C(F)(F)F)n3n2)sc(C)c1C	-4.4
CCOC(=O)c1ccc(NC(=O)CN2CCN(c3ccccc3)CC2)cc1	-5.3
CCCCCCSc1nnc2c(n1)OC(c1ccsc1)Nc1ccccc1-2 (stereo not drawn)	-35.8
CC(C)c1ccc2oc(-c3ccc(Cl)c(N)c3)nc2c1	-10.6
COC(=O)c1ccc2c(c1)NC(=O)CS2	-1.9
CCN(CC)c1ccc2cc(C(=O)c3cc4ccc(N(CC)CC)cc4oc3=O)c(=O)oc2c1	77.2*
N#Cc1c(N=Cc2ccc(Cl)c([N+](=O)[O-])c2)sc2c1CCCC2	-7.7
CP(=O)(O)C(c1cccc(Cl)c1)C(F)(F)F (stereo not drawn)	-7.5
CCOc1ccccc1-n1cnc2cc(C(=O)O)ccc21	57.2*
CC(=O)Oc1ccc2ccccc2c1C=Nc1cc([N+](=O)[O-])ccc1C	87.0*
O=C(Cn1c(=O)n(-c2ccc(Cl)cc2)c(=O)c2c3c(sc21)CCC3)NCC1CCCO1 (stereo not drawn)	-42.6
NC(=O)c1ccc(N2CCCCC2)c(N2C(=O)CCC2=O)c1	-1.5
N#Cc1c(N=Cc2cc([N+](=O)[O-])ccc2Cl)sc2c1CCCC2	1.0
OC(CN1CCCCC1)CN(c1ccccc1)c1ccccc1 (stereo not drawn)	-5.8
CC(=O)c1c(C)oc2ccc(N(C(=O)c3ccccc3)S(=O)(=O)c3cc(C)c(C)cc3C)cc12	-14.5
COc1cccc2cc(C(=O)NCc3ccccc3)c(=Nc3ccc(C(=O)O)cc3)oc12	-7.3
O=C(CSc1nccn1-c1cccc(Cl)c1)NC1CCCCC1	-4.5
COc1cccc(N2C(=O)c3ccc(C(=O)Nc4cccnc4)cc3C2=O)c1	-4.9
NS(=O)(=O)c1ccc(NC(=O)Nc2cccc(Cl)c2)cc1	-1.3
CC(=O)N1c2ccc(S(=O)(=O)CCC(=O)NCc3ccc(C)cc3)cc2CC1C (stereo not drawn)	33.1*
COc1cc(C(=O)N=c2sc3cc(S(C)(=O)=O)ccc3n2C)cc(OC)c1OC	5.0
